Assay results published in ChEMBL document CHEMBL3988442, “University of Dundee, Small-Polar-MMV Screening Library” (2021).

Assays:
[1] = target: T1, Aspartate--tRNA(Asp/Asn) ligase (Mycobacterium tuberculosis (strain ATCC 25618 / H37Rv)) (UniProt P9WFW3); experiment: Assay for Asp RNA synthetase-1 from Mycobacterium tuberculosis; format: functional; design: scale not given: direction of the effect not stated beside the values; details: 30 µM; also: in the data most compounds retested in dose-response had high values
T1 sequence (whole entry): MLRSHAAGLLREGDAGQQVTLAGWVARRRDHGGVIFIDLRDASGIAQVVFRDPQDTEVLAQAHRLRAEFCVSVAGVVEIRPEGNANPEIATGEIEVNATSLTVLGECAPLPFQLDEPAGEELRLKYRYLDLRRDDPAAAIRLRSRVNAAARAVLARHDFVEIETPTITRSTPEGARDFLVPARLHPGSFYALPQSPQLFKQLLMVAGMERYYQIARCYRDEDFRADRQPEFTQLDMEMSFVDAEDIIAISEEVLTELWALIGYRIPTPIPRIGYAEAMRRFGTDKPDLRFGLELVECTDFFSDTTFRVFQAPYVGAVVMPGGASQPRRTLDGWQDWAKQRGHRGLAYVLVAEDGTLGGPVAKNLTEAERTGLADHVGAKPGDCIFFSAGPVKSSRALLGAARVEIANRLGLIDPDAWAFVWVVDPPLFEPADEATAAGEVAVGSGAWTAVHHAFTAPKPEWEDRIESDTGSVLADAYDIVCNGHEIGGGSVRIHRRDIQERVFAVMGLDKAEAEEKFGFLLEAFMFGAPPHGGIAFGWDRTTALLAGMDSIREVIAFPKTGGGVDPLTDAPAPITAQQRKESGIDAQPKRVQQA

[2] = target: Shiga toxin 2 (Escherichia coli O157:H7) (UniProt P09385+P09386); experiment: E. coli 0.157:H7 Shiga Toxin SOP - stx2 screening assay; format: functional; design: scale not given: direction of the effect not stated beside the values; details: 30 µM

SMILES	Percent Effect [1]	Percent Effect [2]
CN1CCOC(CNCc2nc(-c3ccccc3)cs2)C1 (centres undefined)	-7.57%	-26%
CCNc1cc2c(nn1)CCN(C(=O)Cc1c(C)noc1C)C2	0.225%	16%
Cc1nc(-c2ccco2)ccc1C(=O)N1CCCC1Cn1cccn1 (centres undefined)	0.0146%	15.5%
CCn1ncc2c1C(COCC1CC1)CN(S(=O)(=O)N(C)C)C2 (centres undefined)	-1.37%	-9.58%
c1ccc(CN2CCOCC3(CCN(C4CCOCC4)C3)C2)cc1 (centres undefined)	6.57%	12.2%
O=C(NCc1cc[nH]n1)NCC(c1ccco1)N1CCCC1 (centres undefined)	0.607%	4.49%
Cn1cc(C2CCCN2C(=O)CCCOc2ccc(F)cc2F)cn1 (centres undefined)	-2.66%	13.7%
Cn1cccc1C(=O)Nc1cc(F)ccc1OCC1CCCO1 (centres undefined)	-6.53%	22%
CC(C)(C)NC(=O)CNC(=O)CCc1ccccc1Br	0.279%	-3.39%
COc1ncccc1C(=O)NCC(C)Oc1cccnc1 (centres undefined)	-5.57%	-2.36%
CC[C@H](C)[C@H](NC(=O)Cc1csc(-c2cccc(Cl)c2)n1)C(=O)O	4.59%	-17.1%
O=C(CN1CCc2cncnc2C1)NCCOc1ccccc1	0.955%	21.9%
NS(=O)(=O)N1CCc2ccc(NC(=O)Cc3ccc(F)cc3)cc21	-5.84%	-15%
COc1cc(CN(C(=O)Nc2cccnc2OC)C2CC2)ccc1O	-2.28%	11.9%
O=C(CCNc1ncccn1)NCCOc1ccc2c(c1)CCC2	1.63%	35.6%
CN(C)[C@@H]1CCN(c2ncccn2)[C@H]1Cc1ccccc1	-0.0594%	-1.36%
CC(NC(=O)NCCN1CCCCCC1=O)c1nncn1C (centres undefined)	-7.63%	-18.6%
O=C1CCCN1CC1CN(C(=O)CC2CCCC2)Cc2nccn2C1 (centres undefined)	4.01%	-4.12%
Cc1nc(C(=O)N2CCc3c(nc(-c4ccncc4)[nH]c3=O)C2)cs1	0.783%	13.5%
Cn1cccc1C(=O)N1CCn2cc(CNC(=O)CC3CC3)nc2C1	-0.0735%	-50.9%
COc1ccc(CN2CCn3cc(CN4CCCCC4)nc3C2)cc1	4.3%	-5.01%
CC(C)N1CCC(Cc2cnc(-c3cccc(C(=O)O)c3)cn2)C1 (centres undefined)	-5.2%	16%
N#CC1(C(=O)N2CCN(c3nccs3)CC2)CCCCC1	-2.57%	33.3%
O=C(CCNc1ncccn1)NCCc1ccn(-c2ccccc2)n1	-3.01%	-46.2%
CC(=O)N1CCC(Cc2cnc(-c3c(C)n[nH]c3C)cn2)C1 (centres undefined)	-11.6%	-7.52%
CC1c2ncc(CN3CCN(C)CC3)n2CCN1Cc1cccnc1 (centres undefined)	1.75%	-23.1%
CNC(=O)C1CCN(C(=O)c2ccn(-c3ccc(F)cc3)n2)CC1	3.5%	7.26%
